In PubChem BioAssay AID2018 (Sanford-Burnham Center for Chemical Genomics, 2009):
Hit rate of the full screen: of about 1,200 compounds, about 600 (50%) were called active. No stated cut-off is given here; in the data, active means inhibition above about 42%; inactive means the rest. The set was probably picked from earlier hits. The list shows a part of the results. Measured potencies and affinities stand elsewhere.

The compounds below were run against SUMO-conjugating enzyme UBC9 (Homo sapiens) (UniProt P63279) (assay: blockers of UBC9-mediated SUMO conjugation – biochemical, AlphaScreen, SUMOylation inhibitor project, confirmation (AID 2018)). Conditions: AlphaScreen in vitro SUMOylation assay; at 35 µM; hits give high values.
Sequence of SUMO-conjugating enzyme UBC9 (Homo sapiens) (P63279 whole entry, looked up): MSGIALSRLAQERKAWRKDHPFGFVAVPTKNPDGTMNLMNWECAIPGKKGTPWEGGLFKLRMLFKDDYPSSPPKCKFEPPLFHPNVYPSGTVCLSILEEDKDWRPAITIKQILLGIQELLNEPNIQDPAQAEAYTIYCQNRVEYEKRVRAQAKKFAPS
For COCCCn1c(C(=O)N2CCOCC2)cc2c(=O)n3ccccc3nc21, the inhibition was 2.8% (inactive).
With CSCC[C@H](NC(=O)Cc1c(C)c2c(cc(C)c3c(C)c(C)oc32)oc1=O)C(=O)O the inhibition was 19.6% (inactive).
With Cc1oc(-c2ccc(F)cc2)cc1-c1nn2c(-c3ccoc3C)nnc2s1 the inhibition was 22.7% (inactive).
For O=[N+]([O-])c1cc(CN2CCN(c3cccc(C(F)(F)F)c3)CC2)c2cccnc2c1O, the inhibition was 64.3% (active).
With CC(=O)OCCCNc1cc(SCc2ccco2)c2nonc2c1[N+](=O)[O-] the inhibition was 40.6% (inactive).
With CCOc1ccc(C2Nc3cccc4cccc(c34)N2)cc1OC the inhibition was 73.4% (active).
For C=CCn1c(N)c(C(=O)NCC2CCCO2)c2nc3ccccc3nc21 (centres undefined), the inhibition was -9.9% (inactive).
For Cc1ccc(C(=O)N[C@H](C(=O)Nc2cc(Cl)cc(Cl)c2)C(C)C)cc1, the inhibition was -24.1% (inactive).
For Cc1[nH][nH]c(=O)c1C(c1c(C)[nH][nH]c1=O)c1cn(C)c2ccccc12, the inhibition was 102% (active).
For Oc1ccc(C=Nc2cccc3ccccc23)c(O)c1, the inhibition was 42.8% (active).
With O=C(N/N=C/c1ccc(O)c2ncccc12)c1cccc(Br)c1 the inhibition was 65.3% (active).
With O=C1/C(=C\c2ccco2)SC(=S)N1C1CCS(=O)(=O)C1 (centres undefined) the inhibition was 39.6% (inactive).
For CC(C)(C)OC(=O)c1c(N)n(CCCN2CCCC2=O)c2nc3ccccc3nc12, the inhibition was -0.3% (inactive).
COCCNC(=S)Nc1ccc2nsnc2c1 was tested, and the inhibition was 6.6% (inactive).
Oc1ccc(NCc2ccc(OCc3ccccc3)cc2)cc1 was tested, and the inhibition was 61.8% (active).
Cc1c2c(=O)n(-c3nc4ccccc4s3)nc-2cc(O)n1Cc1ccccc1 was tested, and the inhibition was 20.5% (inactive).
CCCNC(=O)c1ccc2c(=O)c(O)c(-c3ccsc3)[nH]c2c1 was tested, and the inhibition was 16.3% (inactive).
For CC1=CC2(O)OCCN(CCO)C2=CC1=O (centres undefined), the inhibition was 8.3% (inactive).
In the case of Cc1cccc(NC2=C(NCCO)C(=O)c3ccccc3C2=O)c1, the inhibition is reported as 82% (active).
With O=C(c1cccn2c(=O)c3cc4ccccc4cc3nc12)N1CCN(c2ccccc2)CC1 the inhibition was 27.6% (inactive).
With Cc1cc2c(N)cccc2nn1 the inhibition was 101% (active).
With Cc1cc(N2C(=O)c3ccc(C(=O)Nc4ccc(O)cc4C(=O)O)cc3C2=O)no1 the inhibition was 39.8% (inactive).
With C=CCNC(=O)C(C#N)c1nc2ccccc2nc1N1CCCCCC1 (centres undefined) the inhibition was 30.3% (inactive).
With CCOc1cc2c(C#N)c(N3CCCCC3)nc(N)c2c(N)n1 the inhibition was 101% (active).
For CC(=O)c1cccc(NC(=S)Nc2cccc3ccccc23)c1, the inhibition was -7.4% (inactive).
O=[N+]([O-])c1cccc2cn[nH]c12 was tested, and the inhibition was -0.5% (inactive).
O=C(O)CCC(=O)Nc1ccccc1C(=O)Nc1ccccc1 was tested, and the inhibition was -5.9% (inactive).
CN(NC(=O)c1ccc(Cl)cc1)c1ncc(C(F)(F)F)cc1Cl was tested, and the inhibition was 2.5% (inactive).
In the case of COc1ccccc1C(=O)Nc1sc2c(c1C(=O)NCc1ccco1)CCCC2, the inhibition is reported as 35.7% (inactive).
With O=C(Nc1ccc(N2CCOCC2)c2nonc12)C1CCCC1 the inhibition was 24% (inactive).
In the case of Cn1nccc1NC(=O)Nc1cccc(Cl)c1, the inhibition is reported as 10.6% (inactive).
In the case of CN(Cc1ccco1)C(=O)c1cc2c(s1)-c1ccc(Cl)cc1S(=O)(=O)C2, the inhibition is reported as 11.3% (inactive).
With COC(=O)c1scc(C)c1NC(=O)C(Cl)c1ccccc1 (centres undefined) the inhibition was -8.2% (inactive).
For COc1ccc(OC)c(S(=O)(=O)NCCc2cn3ccsc3n2)c1, the inhibition was 44.5% (active).
With COc1ccc2oc(=O)c(C(=O)NCC3CCCO3)cc2c1 (centres undefined) the inhibition was -13.9% (inactive).
For Cc1ccc(NC(=O)C2CCN(C(=O)c3ccco3)CC2)cc1, the inhibition was 0.4% (inactive).
For O=C(CSc1ccc(Br)c2cccc(Cl)c12)Nc1ccc(S(=O)(=O)Nc2nccs2)cc1, the inhibition was 101% (active).
With CCOC(=O)c1c(C)oc2c1C(=O)c1ccccc1C2=O the inhibition was 47.8% (active).
For COc1ccc(O)c(C(c2c(C)[nH][nH]c2=O)c2c(C)[nH][nH]c2=O)c1, the inhibition was 17.7% (inactive).
With Cc1ccc(C)c(S(=O)(=O)Nc2cc(SCC(=O)O)c(O)c3ccccc23)c1 the inhibition was 51.2% (active).
O=[N+]([O-])c1cc(C=Nc2cccc3c(O)cccc23)ccc1Cl was tested, and the inhibition was 33.8% (inactive).
In the case of CCc1ccc(NC(=S)Nc2cccc3cnccc23)cc1, the inhibition is reported as 69.6% (active).
For COCCn1c(N)c(C#N)c2nc3ccccc3nc21, the inhibition was 29.5% (inactive).
Cc1c(Br)c(O)c(Br)c2sc(=O)oc12 was tested, and the inhibition was 49.6% (active).
For O=[N+]([O-])c1ccc(C=Nc2ccc(Cl)c([N+](=O)[O-])c2)s1, the inhibition was 98.4% (active).
CC1=NN(c2ccc(F)cc2)C(=O)C1C(c1cccc(O)c1)c1c(C)[nH]n(-c2ccc(F)cc2)c1=O (centres undefined) was tested, and the inhibition was 89.4% (active).
With Cc1nn2c3c(cnc2c1-c1ccc(Cl)cc1)C(=O)CC(c1ccco1)C3 (centres undefined) the inhibition was 9.7% (inactive).
In the case of O=c1[nH]cc(I)cc1I, the inhibition is reported as 8.4% (inactive).
In the case of O=C(NC(=S)Nc1cccc2c(O)cccc12)c1ccco1, the inhibition is reported as 41.6% (inactive).
In the case of CCCCCCCC1(C)NC(=O)N(CC(=O)Nc2cc(C)on2)C1=O (centres undefined), the inhibition is reported as 2.5% (inactive).
For Cc1ccc(C(=O)c2c3ccc(N)cc3nn2CCC(N)=O)cc1, the inhibition was 38.2% (inactive).
In the case of CN(C)c1cccc2cccc(N(C)C)c12, the inhibition is reported as 3.1% (inactive).
For Cc1cccn2c(=O)c3cc(C(=O)NC4CCCCCC4)sc3nc12, the inhibition was 33.8% (inactive).
With O=C(N/N=C/c1ccc(-c2ccc(Cl)c(C(=O)O)c2)o1)c1cc2c(ccc3ccccc32)o1 the inhibition was 102% (active).
In the case of CC(C)CNC1=CC(=O)CC(c2ccco2)C1 (centres undefined), the inhibition is reported as 0.4% (inactive).
Cc1ccccc1N=Cc1cccc(O)c1O was tested, and the inhibition was 33.2% (inactive).
For O=C(NC1(O)C(=O)c2ccccc2C1=O)c1c(Cl)cccc1Cl, the inhibition was 101% (active).
For O=C(O)c1ccc(C(=O)Nc2cccc3ccccc23)c(C(=O)O)c1, the inhibition was 12.5% (inactive).
In the case of CN(C)/C=N/c1nc2nccc(-c3cccnc3)n2n1, the inhibition is reported as -4% (inactive).
S=C(Nc1ccc2nsnc2c1)N1CCCCCC1 was tested, and the inhibition was 28.1% (inactive).
With O=c1[nH]c(N2CCN(c3ccccc3)CC2)nc2c1CCC2 the inhibition was 8.8% (inactive).
With O=C(Nc1ccccc1F)Nc1cc(S(=O)(=O)N2CCOCC2)ccc1N1CCCC1 the inhibition was 13.5% (inactive).
With CCc1ccc2c(c1)C(NC(C)=O)C(=O)N2CCN1CCOCC1 (centres undefined) the inhibition was 96.7% (active).
In the case of O=C(CNc1ccc2ccccc2c1)N/N=C/c1cc2ccccc2nc1Cl, the inhibition is reported as 37.3% (inactive).
For CC1N(C)c2cccc3cccc(c23)N1C, the inhibition was 49.8% (active).
In the case of Cc1nn(CC(=O)Nc2ccc(C(=O)N(C)C)cc2)c(=O)c2ccccc12, the inhibition is reported as -3.7% (inactive).
O=[N+]([O-])c1cc2c(cc1/C=N/n1c(-c3ccccn3)n[nH]c1=S)OCO2 was tested, and the inhibition was 82.5% (active).
O=[N+]([O-])c1cc([N+](=O)[O-])c2nonc2c1Nc1ccc(O)cc1 was tested, and the inhibition was 37.6% (inactive).
For Cc1nc2c3cc(F)ccc3n(Cc3ccc(F)cc3)c2s1, the inhibition was 20.7% (inactive).
In the case of COc1cc([N+](=O)[O-])cc(/C=N/NC(=O)C(C)Nc2cccc3ccccc23)c1O (centres undefined), the inhibition is reported as -212% (inactive).
For CC(=O)Oc1ccc2cc(-c3nc4ccccc4n3C)c(=O)oc2c1, the inhibition was -26.3% (inactive).
In the case of Cc1ccc(C)c(S(=O)(=O)C(C#N)c2nc3ccccc3nc2N2CCCC2)c1 (centres undefined), the inhibition is reported as 44.3% (active).
For Cc1ccc(NC(=O)CN2C(=O)S/C(=C/c3ccc(-c4cc(C(=O)O)ccc4C)o3)C2=O)cc1C, the inhibition was 101% (active).
Cc1cccc(C(=O)O)c1NC(=O)c1ccc(F)cc1 was tested, and the inhibition was 2.9% (inactive).
With CC(=O)c1ccc2c(c1)C1C=CCC1C(C(=O)O)N2 (centres undefined) the inhibition was 101% (active).
For COc1ccc(CCN2Cc3c(cccc3[N+](=O)[O-])C2=O)cc1OC, the inhibition was -5.8% (inactive).
With O=[N+]([O-])c1cc(Cl)cc(/C=N/NC(=S)Nc2ccc(S(=O)(=O)N3CCOCC3)cc2)c1O the inhibition was 102% (active).
In the case of Oc1ccc(NC(=S)Nc2ccc(O)cc2)cc1, the inhibition is reported as 19.5% (inactive).
For COc1ccc(NCc2cc3ccccc3[nH]c2=O)cc1, the inhibition was 46.4% (active).
In the case of CCc1cccc(NC(=S)Nc2cccc3ccccc23)c1, the inhibition is reported as 15% (inactive).
COc1ccccc1CCn1c(N)c(C#N)c2nc3ccccc3nc21 was tested, and the inhibition was 22.4% (inactive).
CN(C(=S)Nc1cccnc1)c1ccc(O)cc1 was tested, and the inhibition was 19.3% (inactive).
O=C(Cc1cccs1)N/N=C/C=C\c1ccco1 was tested, and the inhibition was 26% (inactive).
For NC(=O)N/N=C/c1ccc2cccc(OCc3ccccc3)c2n1, the inhibition was 31.5% (inactive).
For COc1ccc2nc3cccc(OC)c3nc2c1, the inhibition was -22.2% (inactive).
With NC1=NC(c2ccc(Cl)cc2)N(c2ccc(S(N)(=O)=O)cc2)C(N)=N1 (centres undefined) the inhibition was 25.2% (inactive).
For Cn1c(C(=O)N2CCN(C(=O)c3ccco3)CC2)cc2c(=O)n3ccccc3nc21, the inhibition was -14.7% (inactive).
In the case of O=C(Cc1cc(=O)oc2cc(O)ccc12)NCC1CCC(C(=O)O)CC1 (centres undefined), the inhibition is reported as 6% (inactive).
With CC1=CC(C)(C)N2C(=O)C(=Nc3ccc(O)cc3)c3cccc1c32 the inhibition was 95.8% (active).
With CCc1ccc(S(=O)(=O)Nc2ccc(O)c3ccccc23)cc1 the inhibition was 38.3% (inactive).
O=C(Nc1cccc2cccc(NC(=O)c3ccco3)c12)c1ccco1 was tested, and the inhibition was 36.3% (inactive).
With COc1ccc(CC2=C(O)c3ccccc3C(=O)C2=O)cc1 the inhibition was 19.6% (inactive).
In the case of Cc1c(C(=O)c2ccc(Cl)cc2[N+](=O)[O-])c2ccccn2c1CCC#N, the inhibition is reported as 17.8% (inactive).
With COCC(C)N1C(=O)Cc2c1nc(N)c1c(N)nc(N3CCN(c4ccccc4F)CC3)c(C#N)c21 (centres undefined) the inhibition was 37.8% (inactive).
In the case of COc1ccc(-c2cc(=O)[nH][nH]2)cc1, the inhibition is reported as 27.6% (inactive).
For CCC(C(=O)O)n1nnc(-c2ccc(OCc3ccccc3)c(OC)c2)n1 (centres undefined), the inhibition was 2% (inactive).
Nc1ccc2c(c1)sc1ccccc12 was tested, and the inhibition was 20.5% (inactive).
With COc1ccccc1NC(=O)Cn1nc(C)n2cccc2c1=O the inhibition was 0.4% (inactive).
COc1cc2c(C#N)c(N3CCN(C)CC3)nc(N)c2c(N)n1 was tested, and the inhibition was 21.5% (inactive).
